Holding throughout (experiment): NCI-60 one-dose screen, 48 h (100 = growth as untreated, 0 = no growth, -100 = all killed)
Settings in all cases: 10 µM unless noted

For assay [1], the system named is SR leukemia.
For assay [2], the system named is RPMI-8226 leukemia.
Assay [3] concerns OVCAR-8 ovarian.
Assay [4] concerns OVCAR-5 ovarian.
For assay [5], the system named is SK-OV-3 ovarian.
Assay [6] concerns IGROV1 ovarian.
Assay [7] relates to OVCAR-3 ovarian.
For assay [8], the system named is HS 578T breast.
Assay [9] has as its system NCI/ADR-RES ovarian.
Assay [10] relates to T-47D breast.
Assay [11] deals with MDA-MB-435 melanoma.
For assay [12], the system named is SW-620 colon.
The test system of assay [13] is HCT-116 colon.
The subject of assay [14] is HCC-2998 colon.
The subject of assay [15] is KM12 colon.
For assay [16], the system named is OVCAR-4 ovarian.
Assay [17] has as its system BT-549 breast.
Assay [18] concerns MCF7 breast.

Structures are written as SMILES. Compounds without any hit were thinned out: in the full panel of roughly 83,000, 20% have a hit.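 Activity criterion: percent growth below 10, measured after cells in 96-well plates were exposed to a single compound concentration for 48 hours.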 Unmarked numbers belong to inactive results. Activity calls are given as the source filed them.

On to `Oc1cccc2oc(=S)[nH]c12`, for which the growth in assay [1] is 90.4%; in assay [2] it was 106%; in [3] it was 112%; in [4] it was 97.4%; in assay [5] it was 108%; in assay [6], 110%. Besides, the growth was 125% in assay [7]; 109% in [8]; 102% in [9]; 104% in [10]; 115% in assay [11]; 108% in [12]. The growth is 107% in assay [13], 100% in assay [14] and 115% in [15].

In the case of `COc1cccc(NC(=O)c2sc3nc4c(cc3c2N)C(=O)CCC4)c1`, the growth in assay [1] was 3.01% (active); in assay [2] it was 0.464% (active); in assay [4] it was 50%; in [16], 58.9%; in assay [5] it was -2.7% (active); in assay [6] it was 49.2%. Besides, the growth is -2.17% (active) in assay [7]; -31.2% (active) in assay [9]; 51.9% in assay [10]; 29.9% in assay [17]; -37.2% (active) in assay [11]; 23.6% in assay [12]. Besides, the values for the growth in [13] and in assay [15] were 17.6% and 16.6%, respectively.

On to `COc1cc(-c2cc(-c3nc4ccc(F)cc4[nH]3)[nH]n2)cc(OC)c1OC`, for which the growth is 12.6% in assay [1]; -37.3% (active) in assay [2]; 88.5% in assay [4]; -2.29% (active) in assay [16]; 13.3% in assay [5]; 43.6% in [6]. In addition, the growth is 24% in assay [7]; -6.05% (active) in assay [9]; -21.3% (active) in assay [10]; 6.58% (active) in assay [17]; 5.65% (active) in assay [11]; 52.1% in assay [12]. Further, the growth is 9.15% (active) in [18], 31.2% in assay [13], 66.6% in assay [14] and 12.9% in assay [15].

On to `O=[N+]([O-])c1cccc(/C=N\Nc2ccccc2)c1`, for which the growth in [1] is 89.6%; in assay [2], 86.5%; in assay [3], 63.8%; in assay [4] it was 74.7%; in [5] it was 95.8%; in assay [6], 60.1%. Further, the growth in [7] was 73.1%; in assay [8] it was 71.7%; in assay [9] it was 48.7%; in assay [10], 55.8%; in assay [11] it was 53.8%; in [12], 71.3%. Moreover, the growth in assay [13] is 58.3%; in [14] it was 83.8%; in [15], 38.8%.

As to `Fc1ccc2nc(-c3cc(-c4ccc5c(c4)OCO5)n[nH]3)[nH]c2c1`, the growth in assay [1] was 10%; in assay [2] it was 10.3%; in assay [4], 84.3%; in assay [16] it was 57.2%; in assay [5], 70.3%; in [6], 62.3%. Also, the growth in assay [7] was 5.87% (active); in assay [8], 78.2%; in assay [9], 42.4%; in [10] it was 50.4%; in assay [17] it was 27.5%; in assay [11] it was 46.4%. The growth in [12] is 37.2%; in assay [18] it was 59.3%; in [13] it was 49.6%; in [14], 71.9%; in assay [15] it was 16.1%.

For the compound `Cc1ccc(Nc2c(C(N)=O)cnc3ccc(S(=O)(=O)Nc4cc(C)on4)cc23)cc1`, the growth is 101% in [1]; 103% in [2]; 97.9% in assay [3]; 99.5% in [4]; 107% in assay [5]; 101% in [6]. The growth is 103% in assay [7]; 104% in assay [8]; 92.7% in [10]; 105% in [17]; 103% in assay [11]; 105% in assay [12]. Besides, the growth in [18] is 93.9%; in [13], 94%; in [14], 107%; in [15], 103%.

On to `COc1ccc(-c2nc3ncccn3c2-c2nc3ccc(Br)cc3[nH]2)cc1`, for which the growth in [1] is 61.1%; in assay [2], 60.6%; in assay [4], 95.6%; in assay [16], 101%; in [5] it was 105%; in assay [6] it was 94%. Further, the growth in assay [7] is 72.7%; in [9], 87.3%; in [10], 77.8%; in [17], 90.4%; in assay [11], 68.1%; in [12] it was 93.9%. Further, the growth is 96.7% in assay [18], 83% in [13], 97% in assay [14] and 84.5% in [15].

Take `CC(Cc1ccco1)C(=O)NC(N)=O` (centres undefined): the growth is 100% in [1]; 102% in [2]; 101% in [3]; 108% in assay [16]; 120% in assay [5]; 108% in assay [6]. In addition, the growth in assay [7] is 111%; in [8], 109%; in [9], 104%; in assay [10] it was 114%; in assay [17], 106%; in assay [11], 105%. Besides, the growth in [12] is 104%; in assay [18] it was 102%; in assay [13], 106%; in [14], 105%; in assay [15], 105%.

In the case of `O=c1c(CNc2ccc(S(=O)(=O)Nc3nccs3)cc2)coc2ccccc12`, the growth is 94.7% in assay [1]; 92.1% in assay [2]; 92.8% in [4]; 99.9% in assay [16]; 102% in assay [5]; 101% in assay [6]. Also, the growth in [7] is 110%; in [9], 102%; in assay [10] it was 94.3%; in [17], 99.5%; in assay [11], 112%; in assay [12], 101%. Moreover, the growth in assay [18] is 110%; in assay [13], 100%; in [14] it was 105%; in assay [15], 111%.

For `COC(=O)[C@]12CC[C@@H](C)[C@H](C)[C@@H]1C1=CC[C@@H]3[C@@]4(C)C=C(O)C(=O)C(C)=C4CC[C@@]3(C)[C@]1(C)CC2`, the growth is 1.56% (active) in [2]; 37.9% in assay [3]; 64.5% in [4]; 37.8% in [16]; 61.7% in assay [5]; 53.6% in assay [6]. Further, the growth in [7] is 28.5%; in [8], 33.2%; in assay [9], 38.8%; in assay [10], 5.51% (active); in assay [17], 69.1%; in [11], 49%. For the same compound, the growth is 27.9% in [12]; 17.2% in [18]; 18.1% in assay [13]; 9.96% (active) in assay [14]; 30.3% in assay [15].

For the origin of these results see PubChem BioAssay (NCI).
